Consider 23 compounds from PubChem BioAssay (NCATS).

Assay [1] is described as follows: Cell Viability qHTS for small molecule stabilizers of the endoplasmic reticulum resident proteome (AID 1508629).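 Also: compound exposure about 46 h in total before the viability read.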 Also: potency is read from the fitted curve at half-maximal effect.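 As to max response: human SH-SY5Y neuroblastoma cells carrying the GLuc-SERCaMP reporter; % is scaled to controls: 0 for no effect and ±100 for the full control effect.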 The note with it: cell viability counter-screen, 100 nM thapsigargin for final 4 h. On the technique in general: In qHTS, concentration-response curves come from the screen itself.
Assay [2] can be described thus: Primary qHTS for small molecule stabilizers of the endoplasmic reticulum resident proteome: Secreted ER Calcium Modulated Protein (SERCaMP) assay (AID 1508630). Also: potency is read from the fitted curve at half-maximal effect. The conditions noted are these: SH-SY5Y GLuc-SERCaMP (Gaussia luciferase released on ER calcium loss) secretion, thapsigargin, luminescence; series mostly up to 38.4 µM. The method in brief:
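GLuc-SERCaMP-expressing SH-SY5Y cells, pretreated 16 h with compound, are challenged with thapsigargin to empty ER calcium stores; after 4 h, coelenterazine is added directly to the medium and luminescence is imaged.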

The next assay concerns the target Papain (Carica papaya) (UniProt P00784). The experiment in a line: Primary qHTS assay for inhibitors of the protease papain (AID 1645873).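 Also: papain turnover of Z-FR-AMC read as the AMC fluorescence gain over 10 min.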 Also: potency is read from the fitted curve at half-maximal effect. The conditions noted are these: papain Z-FR-AMC cleavage, AMC fluorescence; series mostly up to 49.8 µM.
A short description of assay [3]: Primary qHTS for inhibitors of nuclear receptor binding SET domain protein 2 (NSD2) in an isogenic RCH-ACV NSD2 p.E1099K mutant (9B) (AID 1645876). Also: nearly all actives have a fitted effect of over 70% in size. Also: potency is read from the fitted curve at half-maximal effect. The conditions noted are these: RCH-ACV NSD2 E1099K (9B) viability, CellTiter-Glo, 72 h; series mostly up to 44.9 µM.
Assay [4] is described as follows: Primary qHTS for inhibitors of nuclear receptor binding SET domain protein 2 (NSD2) in an RCH-ACV wild type WT cells (2C) (AID 1645877). Also: nearly all actives have a fitted effect of over 70% in size. Also: potency is read from the fitted curve at half-maximal effect. The conditions noted are these: RCH-ACV (leukaemia line) NSD2 WT (2C) viability, CellTiter-Glo, 72 h; series mostly up to 44.9 µM.
Assay [5] can be described thus: A High-Content qHTS Against Drug Library for the Identification of Small Molecules that Inhibit DYT1 Early Onset Primary Dystonia-Associated Cell Pathology (AID 1645839; calls by dose curve). The note with it: HEK293 Flp-In EGFP-delE TorsinA, punctate imaging, 48 h; series mostly up to 46.1 µM. The gist of the method: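 Flp-In T-REx 293 cells with tetracycline-inducible EGFP-delE hTOR1A (WT EGFP-hTOR1A as reference), 800 cells/well; compound added with tetracycline, 48 h at 37 C. Fixed, permeabilized cells imaged; %pathology (punctate TorsinA) primary, cell count counterscreen.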

For assay [6], the target named is Cytochrome P450 2D6 (Homo sapiens) (UniProt P10635). As to the kind of experiment: Cytochrome P450 family 2 subfamily D member 6 (CYP2D6) small molecule antagonists: luciferase biochemical (cell-free) qHTS assay (AID 1645840; active = well fitted curve in the direction sought with a large enough effect in the repeat runs; an effect the other way counts as inactive or inconclusive; also: nearly all actives have a fitted effect of over 55% in size; also: potency is read from the fitted curve at half-maximal effect). The note with it: P450-Glo CYP2D6 enzyme, luciferin luminescence, 1 h; series mostly up to 57.4 µM. The method in brief: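 P450-Glo luminescent screen: recombinant CYP2D6 enzyme–proluciferin substrate mix preincubated with compound 10 min at room temperature, then NADPH regeneration added for 1 h at room temperature. Detection reagent added for 20 min; luciferin light read as relative luminescence units.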

In assay [7] the target is Cytochrome P450 2C9 (Homo sapiens) (UniProt P11712). As to the kind of experiment: Cytochrome P450 family 2 subfamily C member 9 (CYP2C9) small molecule antagonists: luciferase biochemical (cell-free) qHTS assay (AID 1645842; active = well fitted curve in the direction sought with a large enough effect in the repeat runs; an effect the other way counts as inactive or inconclusive; also: nearly all actives have a fitted effect of over 55% in size; also: potency is read from the fitted curve at half-maximal effect). The conditions noted are these: P450-Glo CYP2C9 enzyme assay, luciferin luminescence; series mostly up to 57.4 µM. The gist of the method:
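Luminescence, after 20 min with luciferin detection reagent, reflected CYP2C9 turnover during a 1 h NADPH-driven reaction at 37C. Enzyme-substrate mix contained 0.4% bovine serum albumin and was preincubated with compound 10 min at room temperature.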

Where “and” joins values, the source holds several entries; their conditions need not be identical. Identical values can stand only once. Results filed as inconclusive are left out. More than one record can exist for a structure, and the calls need not agree. Calls of active or inactive are those of the source. Unless noted, calls follow the shape of the dose curve; as a rule, active = well fitted curve in the direction sought with a large enough effect; inconclusive = small, poorly fitted or top-dose-only effect, or another doubt; inactive = no such curve, though single readings can be large; an effect the other way counts as inactive or inconclusive.

Sequence of Cytochrome P450 2C9 (Homo sapiens) (P11712 whole entry, looked up): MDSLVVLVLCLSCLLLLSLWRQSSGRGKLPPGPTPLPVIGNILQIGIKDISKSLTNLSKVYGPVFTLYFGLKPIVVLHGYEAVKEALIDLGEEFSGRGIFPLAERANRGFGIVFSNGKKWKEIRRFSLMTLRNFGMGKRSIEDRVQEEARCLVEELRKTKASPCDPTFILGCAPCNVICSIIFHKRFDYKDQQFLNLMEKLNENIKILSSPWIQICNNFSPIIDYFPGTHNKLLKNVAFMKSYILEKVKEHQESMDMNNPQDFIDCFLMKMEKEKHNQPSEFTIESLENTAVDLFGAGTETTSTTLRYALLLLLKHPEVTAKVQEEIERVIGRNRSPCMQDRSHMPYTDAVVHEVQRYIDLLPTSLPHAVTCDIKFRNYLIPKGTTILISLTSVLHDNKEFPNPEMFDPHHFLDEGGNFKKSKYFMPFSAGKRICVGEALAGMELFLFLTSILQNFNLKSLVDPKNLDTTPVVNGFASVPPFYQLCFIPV
Sequence of Papain (Carica papaya) (P00784 whole entry, looked up, the tested form may be a part): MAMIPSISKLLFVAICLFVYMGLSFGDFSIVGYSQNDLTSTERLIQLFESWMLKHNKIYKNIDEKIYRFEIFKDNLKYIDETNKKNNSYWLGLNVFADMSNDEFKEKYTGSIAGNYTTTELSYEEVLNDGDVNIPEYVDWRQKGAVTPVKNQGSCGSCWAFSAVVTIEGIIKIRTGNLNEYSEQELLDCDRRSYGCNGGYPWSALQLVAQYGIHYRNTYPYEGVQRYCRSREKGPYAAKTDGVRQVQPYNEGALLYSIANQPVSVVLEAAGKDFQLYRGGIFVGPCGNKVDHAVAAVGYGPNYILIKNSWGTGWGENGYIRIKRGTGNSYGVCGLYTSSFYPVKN
Sequence of Cytochrome P450 2D6 (Homo sapiens) (P10635 whole entry, looked up): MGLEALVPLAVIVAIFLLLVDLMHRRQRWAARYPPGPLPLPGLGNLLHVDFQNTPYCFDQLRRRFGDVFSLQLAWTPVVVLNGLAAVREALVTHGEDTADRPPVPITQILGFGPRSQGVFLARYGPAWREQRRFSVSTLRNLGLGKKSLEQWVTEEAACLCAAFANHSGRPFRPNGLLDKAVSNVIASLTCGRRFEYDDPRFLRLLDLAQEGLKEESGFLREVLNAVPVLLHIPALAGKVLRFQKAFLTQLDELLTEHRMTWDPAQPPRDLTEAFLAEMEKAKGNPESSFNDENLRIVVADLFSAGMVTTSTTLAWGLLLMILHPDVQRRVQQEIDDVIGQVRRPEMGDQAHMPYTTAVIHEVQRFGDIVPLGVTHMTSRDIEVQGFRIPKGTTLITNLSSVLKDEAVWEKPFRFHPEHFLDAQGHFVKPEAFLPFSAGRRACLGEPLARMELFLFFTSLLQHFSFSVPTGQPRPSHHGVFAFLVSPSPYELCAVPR

As for `O=c1c(O)c(-c2ccc(O)c(O)c2)oc2cc(O)cc(O)c12`, the max response in assay [1] was -19.3% (inactive) and 6.63% (inactive) and -20.3% (inactive). In addition, the Potency result (in assay [2]; with Papain (Carica papaya)) was “inactive” in each case. Moreover, the Potency in assay [3] was 11.9 µM (active) and inactive and 9.2 µM (active); in assay [4], “inactive and 14.6 µM (active)”.
Regarding `Cc1ccccc1N1C(=O)c2cc(S(N)(=O)=O)c(Cl)cc2NC1C` (configuration not stated), the Potency result in assay [2], in assay [5], in assay [6], in assay [7], in assay [3] and in assay [4] was “inactive” throughout.
As to `Cn1c(=O)c2c(ncn2C)n(C)c1=O`, in assay [1], the max response was 8.95% (inactive) [middle of 5 runs]. For the same compound, the Potency result (in assay [2]; in assay [5]; in assay [6]; in assay [7]; in the assay with Papain (Carica papaya); in assay [3]) was “inactive” each time. The Potency entry in assay [4] is “inactive”.
Take `COc1ccc(CCN(C)CCCC(C#N)(c2ccc(OC)c(OC)c2)C(C)C)cc1OC` (configuration not stated): the max response in assay [1] was -5.84% (inactive). Moreover, the Potency result in assay [2] was “inactive”.
In the case of `CN1CCC(=C2c3ccccc3CC(=O)c3sccc32)CC1`, in assay [1], the max response is 19.1% (inactive). Also, the Potency result (in assay [2]; in assay [5]; in assay [7]; with Papain (Carica papaya); in assay [3]) was “inactive” throughout. Besides, the Potency in assay [6] was 1.38 µM (active).
With `NCCCCCC(=O)O`, the Potency result in assay [2] was “inactive and 33.5 µM (active)”. Besides, the Potency result (in assay [5]; in assay [6]; in assay [7]; with Papain (Carica papaya); in assay [3]; in assay [4]) was “inactive” throughout.
`CN1CCN2c3ccccc3Cc3ccccc3C2C1` (configuration not stated): the Potency result (in assay [2]; in assay [5]; in assay [7]; with Papain (Carica papaya)) was “inactive” in each case.
`CCCCc1oc2ccccc2c1C(=O)c1cc(I)c(OCCN(CC)CC)c(I)c1`: the max response in assay [1] was 10.4% (inactive). Besides, the Potency entry (in assay [2]; with Papain (Carica papaya)) was “inactive” throughout.
For `Fc1ccc([C@@H]2CCNC[C@H]2COc2ccc3c(c2)OCO3)cc1`, the Potency result in assay [2] is “inactive”.
`CC(C)NCC(O)COc1ccc(CCOCC2CC2)cc1` (configuration not stated): the Potency entry (in assay [2]; in assay [5]; in assay [6]; in assay [7]; in the assay with Papain (Carica papaya); in assay [3]) was “inactive” each time. In addition, in assay [4], the Potency entry was “inactive”.
For `Cn1c(=O)c2[nH]cnc2n(C)c1=O`, the Potency entry (in assay [2]; in assay [5]; in assay [6]; in the assay with Papain (Carica papaya); in assay [3]; in assay [4]) was “inactive” each time.
On to `Cc1cn([C@H]2C=C[C@@H](CO)O2)c(=O)[nH]c1=O`, for which the Potency entry (in assay [2]; in assay [5]; in assay [6]; in assay [7]; with Papain (Carica papaya); in assay [3]) was “inactive” in each case. For the same compound, the Potency entry in assay [4] is “inactive”.
For `Clc1ccc2nsnc2c1NC1=NCCN1`, the Potency result (in assay [2]; in assay [5]; in assay [7]; with Papain (Carica papaya); in assay [3]; in assay [4]) was “inactive” in each case. Further, the Potency in assay [6] was 17.4 µM (active).
With `CN(Cc1cnc2nc(N)nc(N)c2n1)c1ccc(C(=O)N[C@@H](CCC(=O)O)C(=O)O)cc1`, the Potency result in assay [2], in assay [5] and in assay [6] was “inactive” in each case. Also, the Potency in assay [3] was 9.4 nM (active) and 148 nM (active); in assay [4], 9.4 nM (active) and 148 nM (active).
In the case of `COC(=O)Nc1nc2ccc(C(=O)c3cccs3)cc2[nH]1`, the Potency result (in assay [2]; in assay [5]; in assay [6]; in assay [7]; with Papain (Carica papaya)) was “inactive” throughout. Moreover, the Potency in assay [3] is 13.3 nM (active) and 93.4 nM (active); in assay [4], 9.4 nM (active) and 66.1 nM (active).
As to `CCC1(c2ccccc2)C(=O)NCNC1=O`, the Potency result (in assay [2]; in assay [5]; in assay [6]; in assay [7]; with Papain (Carica papaya); in assay [3]) was “inactive” throughout. In addition, the Potency entry in assay [4] is “inactive”.
As for `Cc1ccc(C(=O)Nc2ccc(S(=O)(=O)O)c3cc(S(=O)(=O)O)cc(S(=O)(=O)O)c23)cc1NC(=O)c1cccc(NC(=O)Nc2cccc(C(=O)Nc3cc(C(=O)Nc4ccc(S(=O)(=O)O)c5cc(S(=O)(=O)O)cc(S(=O)(=O)O)c45)ccc3C)c2)c1`, the Potency result in assay [2], in assay [5], in assay [6], in assay [7], in assay [3] and in assay [4] was “inactive” in each case. In addition, in the assay with Papain (Carica papaya), the Potency is 7.08 µM (active).
On to `CCOC(=O)c1ncn2c1CN(C)C(=O)c1cc(F)ccc1-2`, for which the Potency entry (in assay [2]; in assay [5]; in assay [6]; with Papain (Carica papaya); in assay [3]; in assay [4]) was “inactive” in each case. Moreover, in assay [7], the Potency entry was “inactive and 13.5 µM (active)”.
With `N[C@@H](Cc1c[nH]c2ccc(O)cc12)C(=O)O`, the Potency entry (in assay [2]; in assay [5]; with Papain (Carica papaya); in assay [3]; in assay [4]) was “inactive” throughout. Besides, the Potency in assay [6] was 19.5 µM (active); in assay [7], 15.5 µM (active).
`CC(CCc1ccc(O)cc1)NCCc1ccc(O)c(O)c1` (configuration not stated): the max response in assay [1] was 27% (inactive). For the same compound, the Potency result (in assay [7]; with Papain (Carica papaya)) was “inactive” each time.
On to `O=C(Nc1ccc([N+](=O)[O-])cc1Cl)c1cc(Cl)ccc1O`, for which the Potency in assay [1] is 5.01 µM (active); in assay [7], 4.77 µM (active); in assay [3], 11.8 µM (active); in assay [4], 11.8 µM (active). For the same compound, the Potency result (in assay [2]; with Papain (Carica papaya)) was “inactive” in each case.
Consider `CN(C)CCCN1c2ccccc2CCc2ccc(Cl)cc21`, for which the max response in assay [1] is -4.23% (inactive). Besides, the Potency result (in assay [2]; in assay [7]; with Papain (Carica papaya)) was “inactive” in each case. Besides, in assay [4], the Potency was 16.8 µM (active) and 18.6 µM (active).
For the compound `COc1ccccc1OCCNCC(O)COc1cccc2[nH]c3ccccc3c12` (configuration not stated), in assay [1], the Potency is 25.1 µM (active). Further, the Potency entry (in assay [2]; with Papain (Carica papaya)) was “inactive” in each case.
